# In PubChem BioAssay (Tox21):
# “And” between values parts separate entries of the source, which are not always exact repeats. Identical values can stand only once. Records with an inconclusive call do not appear. A call without a number means that no potency is given here. Some compounds were tested as several samples or in several runs, with calls that do not always agree. The source made the active and inactive calls. Unless noted, calls follow the shape of the dose curve; as a rule, active = well fitted curve in the direction sought with a large enough effect in the repeat runs; inconclusive = weak or mixed curves; inactive = no such curve, though single readings can be large; an effect the other way counts as inactive or inconclusive.
# Columns and labels:
# [1] = qHTS assay to identify small molecule antagonists of the sonic hedgehog signaling (Shh) pathway (AID 1259369; calls by dose curve; also: nearly all actives have a fitted effect of over 45% in size; also: potency is read from the fitted curve at half-maximal effect)
# Outline: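 Inhibition of Shh signalling is measured as reduced Gli1-response-element firefly luciferase output in an NIH/3T3-derived stable reporter clone stimulated with conditioned medium for 24hr.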
# [2] = target: Estrogen receptor beta (Homo sapiens) (UniProt Q92731); experiment: qHTS assay to identify small molecule agonists of the estrogen receptor beta (ER-beta) signaling pathway (AID 1259377; active = well fitted activation curve with a large enough effect in the signal ratio in the repeat runs, not every such curve was filed as active; the % refers to the signal ratio)
# Outline: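 In HEK293T cells bearing a UAS-beta-lactamase reporter under ER-beta control, DMSO-delivered compounds were incubated for 16 hr at 37C. Activity was detected as fluorescence 2 hours after LiveBLAzer B/G FRET substrate addition.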
# [3] = target: Estrogen receptor beta (Homo sapiens) (UniProt Q92731); experiment: qHTS assay to identify small molecule antagonists of the estrogen receptor beta (ER-beta) signaling pathway (AID 1259378; active = well fitted inhibition curve with a large enough effect in the signal ratio in the repeat runs, not every such curve was filed as active; the % refers to the signal ratio; also: potency is read from the fitted curve at half-maximal effect)
# Outline: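 ER-beta-UAS-bla HEK293T cells in 2% charcoal-stripped FBS medium treated with compound plus 1nM final 17-beta-estradiol for 16 hr at 37C. Beta-lactamase reporter read by FRET substrate fluorescence after 2 hours at room temperature.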
# [4] = qHTS assay to identify small molecule agonists of the estrogen receptor beta (ER-beta) signaling pathway - cell viability counter screen (AID 1259380); also: nearly all actives have a fitted effect of over 30% in size; also: potency is read from the fitted curve at half-maximal effect
# Outline: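 Same-well viability counter screen. Cells: ER-beta-UAS-bla HEK293T, plated 6 hr before compound, in 2% charcoal-stripped FBS. Compound exposure 16 hr, 37C; viability by CellTiter-Glo luminescence after 30 min at room temperature.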
# [5] = qHTS assay to identify small molecule antagonists of the estrogen receptor beta (ER-beta) signaling pathway - cell viability counter screen (AID 1259382); also: nearly all actives have a fitted effect of over 55% in size; also: potency is read from the fitted curve at half-maximal effect; as to activity change, negative = cytotoxicity: series mostly up to about 92 µM
# Outline: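 Following a 6 hr plating period, HEK293T cells carrying a UAS-driven beta-lactamase reporter under ER-beta control received compounds and 1nM E2 (final). After 16 hr at 37C and 2 hr substrate loading, CellTiter-Glo luminescence indicated viability.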
# [6] = target: Estrogen receptor (Homo sapiens) (UniProt P03372); experiment: qHTS assay to identify small molecule agonists of the estrogen receptor alpha (ER-alpha) signaling pathway in the presence of an antagonist (AID 1259383; calls by dose curve; also: nearly all actives have a fitted effect of over 15% in size; also: potency is read from the fitted curve at half-maximal effect; as to activation: top concentration of the series differs between compounds)
# Outline: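 Cells are hormone-deprived for 5 days (charcoal-stripped FBS, no phenol red), plated for 24hr, spiked with 10.0nM ICI-182,780, then dosed at 15 concentrations. After 22hr at 37C, ONE-Glo luminescence reports ERE-luciferase activity.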
# [7] = qHTS assay to identify small molecule agonists or antagonists of the thyroid stimulating hormone receptor (TSHR) signaling pathway - wild type cell line counter screen (AID 1259384; calls by dose curve)
# Outline: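 Wild-type Hek293 cells, 800/well, 18 h at 37C, then compound with Ro20-1724 for 30 min RT. cAMP by HTRF (cAMP-d2/anti-cAMP cryptate), 1 h RT, fluorescence read. 15 concentrations, triplicates.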
# [8] = target: Thyrotropin receptor (Homo sapiens) (UniProt P16473); experiment: qHTS assay to identify small molecule antagonists of the thyroid stimulating hormone receptor (TSHR) signaling pathway (AID 1259385; calls by dose curve; also: nearly all actives have a fitted effect of over 20% in size; also: potency is read from the fitted curve at half-maximal effect)
# Outline: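 TSHR-HEK293 cells (800/well) plated 18 h, then compounds with Ro20-1724 and TSH at 1.5 ng/mL final, 30 min at room temperature. cAMP quantified by HTRF (cAMP-d2/anti-cAMP-cryptate, 1 h); 15 concentrations in triplicate.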
# [9] = qHTS assay to identify small molecule agonists of the estrogen receptor alpha (ER-alpha) signaling pathway in the presence of an antagonist - cell viability counter screen (AID 1259386);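 also: cells exposed to compounds for 22 h at 37 °C before the viability read; nearly all actives have a fitted effect of over 30% in size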; also: potency is read from the fitted curve at half-maximal effect; as to activity change, negative = cytotoxicity: series mostly up to about 92 µM
# Outline: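 Cells are starved of estrogens for 5 days in charcoal-stripped serum, seeded for 24hr and co-treated with ICI-182,780 (10.0nM final) and test compounds. After 22hr at 37C, viability is read as CellTiter-Fluor fluorescence.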
# [10] = target: Progesterone receptor (Homo sapiens) (UniProt P06401); experiment: qHTS assay to identify small molecule agonists of the progesterone receptor (PR) signaling pathway (AID 1346784; calls by dose curve; also: nearly all actives have a fitted effect of over 30% in size)
# Outline: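 Using charcoal-stripped serum (2%) to limit endogenous steroids, PR-UAS-bla HEK 293T cells received compounds for 16 hr at 37C after 6 hr plating; beta-lactamase FRET fluorescence was recorded following 2 hr substrate loading at room temperature.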
# [11] = target: Progesterone receptor (Homo sapiens) (UniProt P06401); experiment: qHTS assay to identify small molecule antagonists of the progesterone receptor (PR) signaling pathway (AID 1346795; active = well fitted inhibition curve with a large enough effect in the signal ratio in the repeat runs, not every such curve was filed as active; the % refers to the signal ratio; also: potency is read from the fitted curve at half-maximal effect)
# Outline: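 Inhibition of R5020-induced (1 nM final) beta-lactamase reporter signal in PR-UAS-bla HEK293T cells was scored by FRET fluorescence after overnight (16 hr) compound treatment.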
# [12] = qHTS assay to identify small molecule antagonists of the progesterone receptor (PR) signaling pathway - cell viability counter screen (AID 1346798); also: nearly all actives have a fitted effect of over 50% in size; also: potency is read from the fitted curve at half-maximal effect; as to activity change, negative = cytotoxicity: series mostly up to about 92 µM
# Outline: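 ATP content as viability readout: CellTiter-Glo luminescence, 30 min room temperature, in PR-UAS-bla HEK293T cells after 16 hr compound/R5020 treatment at 37C and 5% CO2.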
# [13] = qHTS assay to identify small molecule agonists of the progesterone receptor (PR) signaling pathway - cell viability counter screen (AID 1346799; calls by dose curve; also: nearly all actives have a fitted effect of over 45% in size; also: potency is read from the fitted curve at half-maximal effect)
# Outline: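 Cytotoxicity in PR-bla HEK293T cells: 16 h compound, 37C; CellTiter-Glo added post-FRET read; luminescence after 30 min RT.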
# [14] = qHTS assay to identify small molecule antagonists of the TGF-beta/Smad signaling pathway - cell viability counter screen (AID 1346824); also: nearly all actives have a fitted effect of over 50% in size
# Outline: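 SBE-bla HEK 293T cells, incubated overnight, then compound plus 0.25 ng/mL TGF-beta1 (stock added) for 5 hr at 37 C. Viability was read in the same wells by CellTiter-Glo luminescence after 30 min at room temperature.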
# [15] = qHTS assay to identify small molecule agonists of the TGF-beta/Smad signaling pathway - cell viability counter screen (AID 1346829); also: top concentration of the series differs between compounds; nearly all actives have a fitted effect of over 45% in size
# Outline: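 Cytotoxicity counter screen: CellTiter-Glo luminescence (30 min, room temperature) measured in the SBE-bla HEK 293T reporter wells after 5 hr compound treatment at 37 C and the 2 hr substrate step.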
# [16] = qHTS assay to identify small molecule agonists of the TGF-beta/Smad signaling pathway (AID 1346859; active = well fitted activation curve with a large enough effect in the signal ratio in the repeat runs, not every such curve was filed as active; the % refers to the signal ratio; also: series mostly up to about 77 µM)
# Outline: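 Stable Smad binding element-beta-lactamase HEK 293T cells; 5 hr compound exposure at 37 C under 5% CO2; 2 hr room-temperature substrate step; fluorescence excited at 405 nm, collected at 460 nm and 530 nm.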
# [17] = qHTS assay to identify small molecule agonists of the androgen receptor (AR) signaling pathway in the presence of an antagonist - cell viability counter screen (AID 1259379); also: nearly all actives have a fitted effect of over 25% in size; also: potency is read from the fitted curve at half-maximal effect;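 as to activity change, negative = cytotoxicity: MDA-kb2 human breast cancer cells carrying an MMTV luciferase reporter; series mostly up to about 92 µM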
# Outline: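 Fluorescence from CellTiter-Fluor, added after 15 hr and read 1 hr later, gave cell viability. Cells were MDA-kb2 exposed to compounds (15 concentrations) in the presence of 3.0uM nilutamide at 37C, 0% CO2.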
# [18] = target: Thyrotropin-releasing hormone receptor (Homo sapiens) (UniProt P34981); experiment: qHTS assay to identify small molecule antagonists of the thyrotropin-releasing hormone receptor (TRHR) signaling pathway (AID 1346877; active = well fitted inhibition curve with a large enough effect in the repeat runs, not every such curve was filed as active; also: series mostly up to about 51 µM)
# Outline: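 Cells (TRHR-HEK293) are plated and kept 18 h at 37 °C/5% CO2. A calcium-sensitive dye is added for 2 h, compound follows for 5 min at room temperature, and TRH is then given at 1 nM final.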
# [19] = target: Androgen receptor (Homo sapiens) (UniProt P10275); experiment: qHTS assay to identify small molecule agonists of the androgen receptor (AR) signaling pathway in the presence of an antagonist (AID 1259381; calls by dose curve; also: nearly all actives have a fitted effect of over 15% in size)
# Outline: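 Cells are MDA-kb2 (human breast carcinoma, MMTV-luc, AR/GR responsive). Nilutamide is present at 3.0uM final throughout; compounds are added at 15 concentrations and incubated 16hr at 37C before ONE-Glo luminescence detection.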
# Chain of Androgen receptor (Homo sapiens) (P10275 whole entry, looked up): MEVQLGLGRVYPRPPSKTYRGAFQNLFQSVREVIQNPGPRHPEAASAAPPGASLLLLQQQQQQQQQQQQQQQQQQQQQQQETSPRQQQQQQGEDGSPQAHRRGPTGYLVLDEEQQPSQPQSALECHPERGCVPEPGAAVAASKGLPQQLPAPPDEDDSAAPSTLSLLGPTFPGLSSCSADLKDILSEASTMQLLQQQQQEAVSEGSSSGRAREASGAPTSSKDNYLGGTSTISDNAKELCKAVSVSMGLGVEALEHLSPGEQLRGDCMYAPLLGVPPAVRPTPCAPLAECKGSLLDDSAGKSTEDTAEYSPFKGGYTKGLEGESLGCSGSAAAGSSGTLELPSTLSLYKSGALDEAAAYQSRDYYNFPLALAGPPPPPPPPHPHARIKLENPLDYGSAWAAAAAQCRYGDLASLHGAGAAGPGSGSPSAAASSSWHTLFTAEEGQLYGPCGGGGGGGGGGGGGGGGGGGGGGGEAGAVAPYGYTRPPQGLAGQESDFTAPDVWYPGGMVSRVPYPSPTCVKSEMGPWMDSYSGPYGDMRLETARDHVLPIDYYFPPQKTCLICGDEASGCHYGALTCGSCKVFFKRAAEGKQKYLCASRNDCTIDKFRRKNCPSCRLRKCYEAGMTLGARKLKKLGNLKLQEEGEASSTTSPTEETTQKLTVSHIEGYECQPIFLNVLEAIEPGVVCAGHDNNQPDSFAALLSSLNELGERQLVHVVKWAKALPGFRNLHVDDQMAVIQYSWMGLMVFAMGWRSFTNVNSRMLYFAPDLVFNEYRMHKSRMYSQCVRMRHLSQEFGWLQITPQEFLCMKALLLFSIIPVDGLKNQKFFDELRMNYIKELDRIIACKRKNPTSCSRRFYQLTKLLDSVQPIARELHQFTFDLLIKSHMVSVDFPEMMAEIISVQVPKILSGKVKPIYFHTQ
# Chain of Progesterone receptor (Homo sapiens) (P06401 whole entry, looked up): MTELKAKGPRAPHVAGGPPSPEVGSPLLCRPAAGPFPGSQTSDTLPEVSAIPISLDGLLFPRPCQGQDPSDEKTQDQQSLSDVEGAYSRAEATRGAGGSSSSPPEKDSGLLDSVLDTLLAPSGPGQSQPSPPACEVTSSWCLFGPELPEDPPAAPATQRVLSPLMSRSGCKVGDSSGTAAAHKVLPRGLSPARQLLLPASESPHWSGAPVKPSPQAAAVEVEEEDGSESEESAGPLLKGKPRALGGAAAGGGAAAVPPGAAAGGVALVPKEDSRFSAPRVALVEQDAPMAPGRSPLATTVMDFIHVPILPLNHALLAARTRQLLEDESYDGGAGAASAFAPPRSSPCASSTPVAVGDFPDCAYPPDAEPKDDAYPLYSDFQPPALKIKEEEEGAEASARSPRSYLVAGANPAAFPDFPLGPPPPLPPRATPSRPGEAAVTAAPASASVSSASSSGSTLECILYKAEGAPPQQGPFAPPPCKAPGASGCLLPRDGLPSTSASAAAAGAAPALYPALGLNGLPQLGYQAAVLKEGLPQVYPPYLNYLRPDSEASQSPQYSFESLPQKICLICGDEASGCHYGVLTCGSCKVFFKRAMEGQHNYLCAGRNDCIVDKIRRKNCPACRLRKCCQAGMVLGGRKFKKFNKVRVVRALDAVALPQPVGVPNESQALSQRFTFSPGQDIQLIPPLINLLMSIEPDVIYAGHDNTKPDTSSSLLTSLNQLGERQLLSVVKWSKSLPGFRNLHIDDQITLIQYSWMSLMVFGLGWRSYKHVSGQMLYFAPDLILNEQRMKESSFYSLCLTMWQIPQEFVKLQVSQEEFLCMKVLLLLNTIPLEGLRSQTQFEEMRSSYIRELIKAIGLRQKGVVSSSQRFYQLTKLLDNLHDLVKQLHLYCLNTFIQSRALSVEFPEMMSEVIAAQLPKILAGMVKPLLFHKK
# Chain of Estrogen receptor beta (Homo sapiens) (Q92731 whole entry, looked up): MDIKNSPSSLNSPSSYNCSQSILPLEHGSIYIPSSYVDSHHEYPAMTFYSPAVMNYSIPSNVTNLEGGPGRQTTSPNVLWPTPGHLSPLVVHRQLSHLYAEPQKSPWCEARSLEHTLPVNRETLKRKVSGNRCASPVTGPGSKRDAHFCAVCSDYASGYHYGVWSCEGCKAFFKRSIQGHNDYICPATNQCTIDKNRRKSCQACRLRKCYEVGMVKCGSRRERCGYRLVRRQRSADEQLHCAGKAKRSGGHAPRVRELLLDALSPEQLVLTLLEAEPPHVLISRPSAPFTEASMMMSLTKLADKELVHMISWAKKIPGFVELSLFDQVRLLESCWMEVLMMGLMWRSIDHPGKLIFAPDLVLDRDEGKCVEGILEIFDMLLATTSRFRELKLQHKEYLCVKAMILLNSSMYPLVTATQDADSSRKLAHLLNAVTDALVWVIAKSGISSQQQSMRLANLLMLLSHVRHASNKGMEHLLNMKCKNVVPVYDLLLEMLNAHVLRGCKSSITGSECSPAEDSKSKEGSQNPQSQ
# Chain of Thyrotropin receptor (Homo sapiens) (P16473 whole entry, looked up): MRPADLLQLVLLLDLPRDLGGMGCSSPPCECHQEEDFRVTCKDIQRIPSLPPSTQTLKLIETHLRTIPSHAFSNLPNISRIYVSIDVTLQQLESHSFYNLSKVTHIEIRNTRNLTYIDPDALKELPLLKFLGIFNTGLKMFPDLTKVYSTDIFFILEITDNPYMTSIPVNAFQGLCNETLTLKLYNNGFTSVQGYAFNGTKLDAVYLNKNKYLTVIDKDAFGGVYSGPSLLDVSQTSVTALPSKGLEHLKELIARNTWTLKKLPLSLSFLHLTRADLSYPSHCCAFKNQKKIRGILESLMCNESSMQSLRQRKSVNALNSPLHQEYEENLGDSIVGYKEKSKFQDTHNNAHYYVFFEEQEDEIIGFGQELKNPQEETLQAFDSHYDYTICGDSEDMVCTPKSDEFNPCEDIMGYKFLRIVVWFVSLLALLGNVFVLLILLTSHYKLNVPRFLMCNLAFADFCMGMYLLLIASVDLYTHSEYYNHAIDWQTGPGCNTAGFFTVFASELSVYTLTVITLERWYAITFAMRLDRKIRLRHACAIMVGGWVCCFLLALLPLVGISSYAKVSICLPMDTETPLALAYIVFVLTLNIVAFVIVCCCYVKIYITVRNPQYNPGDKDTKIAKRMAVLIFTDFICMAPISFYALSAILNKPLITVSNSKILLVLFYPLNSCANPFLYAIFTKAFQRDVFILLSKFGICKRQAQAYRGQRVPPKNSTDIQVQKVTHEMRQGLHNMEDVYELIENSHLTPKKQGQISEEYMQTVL
# Chain of Estrogen receptor (Homo sapiens) (P03372 whole entry, looked up): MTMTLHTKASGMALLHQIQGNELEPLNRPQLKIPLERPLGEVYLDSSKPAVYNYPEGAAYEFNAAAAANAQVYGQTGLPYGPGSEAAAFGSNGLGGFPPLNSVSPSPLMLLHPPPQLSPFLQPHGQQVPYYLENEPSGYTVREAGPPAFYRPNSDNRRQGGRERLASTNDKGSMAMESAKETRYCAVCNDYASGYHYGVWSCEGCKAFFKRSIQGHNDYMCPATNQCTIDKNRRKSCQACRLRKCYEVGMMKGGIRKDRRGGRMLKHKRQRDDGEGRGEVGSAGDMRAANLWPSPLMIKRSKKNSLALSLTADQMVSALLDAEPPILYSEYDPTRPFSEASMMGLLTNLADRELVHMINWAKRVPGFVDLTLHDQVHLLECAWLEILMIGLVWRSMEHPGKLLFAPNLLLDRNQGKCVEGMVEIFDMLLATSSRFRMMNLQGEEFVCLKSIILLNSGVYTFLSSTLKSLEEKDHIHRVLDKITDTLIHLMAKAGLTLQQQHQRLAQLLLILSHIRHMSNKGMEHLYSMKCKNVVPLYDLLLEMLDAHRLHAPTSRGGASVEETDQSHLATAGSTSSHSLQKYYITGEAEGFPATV
# Chain of Thyrotropin-releasing hormone receptor (Homo sapiens) (P34981 whole entry, looked up): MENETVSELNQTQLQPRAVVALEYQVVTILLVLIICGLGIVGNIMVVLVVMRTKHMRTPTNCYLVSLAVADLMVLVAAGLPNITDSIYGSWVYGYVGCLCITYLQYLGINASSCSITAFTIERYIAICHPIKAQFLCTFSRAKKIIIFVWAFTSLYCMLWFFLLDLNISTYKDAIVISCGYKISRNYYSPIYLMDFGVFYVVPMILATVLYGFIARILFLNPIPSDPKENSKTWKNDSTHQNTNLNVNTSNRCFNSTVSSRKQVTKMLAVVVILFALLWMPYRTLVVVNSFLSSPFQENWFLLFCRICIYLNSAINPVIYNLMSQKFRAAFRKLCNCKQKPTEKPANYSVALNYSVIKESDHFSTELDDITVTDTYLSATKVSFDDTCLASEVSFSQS
structure (smiles),measurement,setting,value
S=C(NC1CCCCC1)NC1CCCCC1,Potency,[1],24.3 µM (active)
same,Potency,[2],inactive
same,Potency,[3],6.11 µM (active)
same,Potency,[4],inactive
same,Potency,[5],inactive
same,Potency,[6],inactive
same,outcome,[7],inactive
same,Potency,[8],inactive
same,Potency,[9],inactive
same,Potency,[10],inactive
same,Potency,[11],3.44 µM (active)
same,Potency,[12],6 µM (active) and 3.86 µM (active)
same,Potency,[13],7.7 µM (active)
same,Potency,[14],inactive
same,Potency,[15],inactive
same,outcome,[16],inactive
Cc1ccc(C(=O)c2cc(O)c(O)c([N+](=O)[O-])c2)cc1,Potency,[1],24.3 µM (active)
same,Potency,[17],54.5 µM (active) and 29.8 µM (active)
same,Potency,[4],inactive
same,Potency,[5],inactive
same,outcome,[7],inactive
same,Potency,[8],inactive
same,Potency,[9],27.3 µM (active) and 29.8 µM (active)
same,Potency,[10],inactive
same,Potency,[12],inactive
same,Potency,[14],inactive
same,Potency,[15],inactive
same,Potency,[18],inactive
CN(C)C(=N)N=C(N)N,Potency,[1],inactive
same,Potency,[17],inactive
same,Potency,[4],inactive
same,Potency,[5],inactive
same,outcome,[7],inactive
same,Potency,[8],inactive
same,Potency,[9],inactive
same,Potency,[10],inactive
same,Potency,[12],inactive
same,Potency,[13],inactive
same,Potency,[14],inactive
same,Potency,[15],inactive
same,outcome,[16],inactive
same,Potency,[18],inactive
Cc1cccc([N+](=O)[O-])c1C,Potency,[1],inactive
same,Potency,[2],inactive
same,Potency,[3],inactive
same,Potency,[4],inactive
same,outcome,[19],inactive
same,Potency,[5],inactive
same,Potency,[6],inactive
same,Potency,[9],inactive
same,Potency,[10],inactive
same,Potency,[13],inactive
same,Potency,[14],inactive
same,Potency,[15],inactive
same,outcome,[16],inactive
same,Potency,[18],inactive
O=CCc1ccccc1,Potency,[17],inactive
same,Potency,[4],inactive
same,Potency,[5],inactive
same,outcome,[7],inactive
same,Potency,[8],inactive
same,Potency,[9],inactive
same,Potency,[10],inactive
same,Potency,[12],inactive
same,Potency,[13],inactive
same,Potency,[14],inactive
same,Potency,[15],inactive
same,Potency,[18],inactive
CNCCCC12CCC(c3ccccc31)c1ccccc12,Potency,[1],5.45 µM (active)
same,Potency,[2],inactive
same,Potency,[3],26.6 µM (active)
same,Potency,[4],15.4 µM (active) and 29.8 µM (active)
same,Potency,[5],15.4 µM (active) and 26.6 µM (active)
same,Potency,[6],inactive
same,outcome,[7],inactive
same,Potency,[8],inactive
same,Potency,[9],inactive
same,Potency,[12],13.7 µM (active) and 26.6 µM (active)
same,Potency,[13],19.3 µM (active) and inactive
same,Potency,[14],inactive
same,Potency,[15],inactive
same,Potency,[18],inactive
CC(C)OC(=O)C(C)(C)Oc1ccc(C(=O)c2ccc(Cl)cc2)cc1,Potency,[1],27.3 µM (active) and inactive
same,Potency,[2],inactive
same,Potency,[4],inactive
same,outcome,[19],inactive
same,Potency,[5],inactive
same,Potency,[6],inactive
same,outcome,[7],inactive
same,Potency,[8],26.6 µM (active)
same,Potency,[9],inactive
same,Potency,[10],inactive
same,Potency,[11],17.2 µM (active) and 21.1 µM (active)
same,Potency,[12],inactive
same,Potency,[14],inactive
same,Potency,[15],inactive
O=C(Nc1ccc([N+](=O)[O-])cc1Cl)c1cc(Cl)ccc1O,Potency,[17],1.93 µM (active) and 1.46 µM (active)
same,Potency,[4],8.63 µM (active) and 92 nM (active)
same,Potency,[5],2.17 µM (active)
same,"activity change, negative = cytotoxicity",[5],-26.7% [at 19 µM] (inactive)
same,Potency,[6],0.077 µM (active)
same,activation,[6],-10.6% [at 19 µM] (inactive)
same,outcome,[7],inactive
same,Potency,[8],inactive
same,Potency,[9],1.37 µM (active) and 1.3 µM (active)
same,Potency,[11],30.6 µM (active)
CC1=CC2C3CC(C=C3C)C2C1 (stereo unspecified),Potency,[1],inactive and 21.7 µM (active)
same,Potency,[2],inactive
same,Potency,[3],inactive
same,Potency,[17],inactive
same,Potency,[5],inactive
same,Potency,[6],inactive
same,outcome,[7],inactive
same,Potency,[8],inactive
same,Potency,[9],inactive
same,Potency,[10],inactive
same,Potency,[12],inactive
same,Potency,[13],inactive
same,Potency,[14],inactive
same,Potency,[15],inactive
same,outcome,[16],inactive
O=S(=O)(O)c1ccc(O)cc1,Potency,[1],inactive
same,Potency,[17],inactive
same,Potency,[4],inactive
same,Potency,[5],inactive
same,Potency,[6],inactive
same,outcome,[7],inactive
same,Potency,[8],inactive
same,Potency,[9],inactive
same,Potency,[10],inactive
same,Potency,[11],inactive
same,Potency,[12],inactive
same,Potency,[13],inactive
same,Potency,[14],inactive
same,Potency,[15],inactive
same,outcome,[16],inactive
Brc1cc(Oc2cc(Br)c(Br)c(Br)c2Br)c(Br)c(Br)c1Br,Potency,[1],inactive
same,Potency,[17],inactive
same,Potency,[4],6.89 µM (active) and inactive
same,Potency,[5],inactive
same,outcome,[7],inactive
same,Potency,[8],inactive
same,Potency,[9],inactive
same,Potency,[10],inactive
same,Potency,[11],inactive
same,Potency,[13],2.18 µM (active) and inactive
same,Potency,[14],inactive
same,Potency,[15],inactive
same,outcome,[16],inactive
same,Potency,[18],inactive
CC(=O)CC/C=C(\C)CCC=C(C)C,Potency,[1],inactive
same,Potency,[2],inactive
same,Potency,[3],inactive
same,Potency,[4],inactive
same,Potency,[5],inactive
same,Potency,[6],inactive
same,outcome,[7],inactive
same,Potency,[8],inactive
same,Potency,[9],inactive
same,Potency,[10],inactive
same,Potency,[11],inactive
same,Potency,[13],inactive
same,Potency,[14],inactive
same,Potency,[15],inactive
same,outcome,[16],inactive
same,Potency,[18],inactive
CCOC(=O)C(C#N)=C(c1ccccc1)c1ccccc1,Potency,[1],inactive
same,Potency,[2],inactive
same,Potency,[3],4.33 µM (active) and 5.31 µM (active)
same,Potency,[4],inactive
same,Potency,[5],inactive
same,outcome,[7],inactive
same,Potency,[8],inactive
same,Potency,[9],inactive
same,Potency,[12],inactive
same,Potency,[13],inactive
same,Potency,[14],inactive
same,Potency,[15],inactive
Clc1nc(Cl)c(Cl)c(Cl)c1Cl,Potency,[1],inactive
same,Potency,[2],inactive
same,Potency,[3],inactive
same,Potency,[4],inactive
same,Potency,[5],inactive
same,outcome,[7],inactive
same,Potency,[8],inactive
same,Potency,[9],inactive
same,Potency,[10],inactive
same,Potency,[11],inactive
same,Potency,[13],inactive
same,Potency,[14],inactive
same,Potency,[15],inactive
